Source: PubChem
TRPV1 PAM: HTS Assay for Compounds that Act as Potentiators of the Vanilloid Receptor 1; potentiation, % at 8.33 µM; 0.02% of 320,000 active; TRPV1-expressing cells, Fluo-8 calcium influx, capsaicin EC20 potentiation; in the data active = potentiation above about 80%; inconclusive = between about 30% and that limit; note: 0% is about no effect
Target sequence (Q8NER1 whole entry, looked up): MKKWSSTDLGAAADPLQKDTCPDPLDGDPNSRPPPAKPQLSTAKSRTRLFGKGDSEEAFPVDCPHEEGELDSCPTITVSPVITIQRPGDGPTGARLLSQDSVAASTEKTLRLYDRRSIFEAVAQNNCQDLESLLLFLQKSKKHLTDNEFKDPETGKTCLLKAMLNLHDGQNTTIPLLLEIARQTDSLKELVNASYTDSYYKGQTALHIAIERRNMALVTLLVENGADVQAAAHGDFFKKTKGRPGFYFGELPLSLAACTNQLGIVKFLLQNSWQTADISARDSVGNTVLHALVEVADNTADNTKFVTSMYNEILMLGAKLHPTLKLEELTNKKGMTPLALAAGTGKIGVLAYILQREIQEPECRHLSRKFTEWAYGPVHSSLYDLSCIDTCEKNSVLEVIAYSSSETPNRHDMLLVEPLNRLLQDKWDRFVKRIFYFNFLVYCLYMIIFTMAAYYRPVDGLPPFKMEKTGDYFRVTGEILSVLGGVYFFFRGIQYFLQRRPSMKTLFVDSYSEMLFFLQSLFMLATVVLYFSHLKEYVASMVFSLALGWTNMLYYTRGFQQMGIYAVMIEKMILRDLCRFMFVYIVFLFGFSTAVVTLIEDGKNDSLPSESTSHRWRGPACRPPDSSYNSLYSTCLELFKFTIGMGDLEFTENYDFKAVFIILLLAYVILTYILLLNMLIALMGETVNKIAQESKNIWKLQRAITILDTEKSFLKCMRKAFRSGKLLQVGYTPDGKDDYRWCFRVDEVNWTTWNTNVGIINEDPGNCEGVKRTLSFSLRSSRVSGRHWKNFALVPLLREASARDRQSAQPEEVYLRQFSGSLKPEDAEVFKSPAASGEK
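Cells expressing TRPV1 were dye-loaded with Fluo-8 and read kinetically: 10 s baseline, 3 min after compound (agonist portion), then 2 min after EC20 capsaicin (allosteric enhancer portion). Calcium-bound dye fluorescence at 480/520 nm.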
RGS4 inhibitor: Inhibitors of Regulator of G Protein Signaling (RGS) 4: qHTS; Regulator of G-protein signaling 4 (Homo sapiens), P49798; Transcreener GDP fluorescence polarization, RGS4-accelerated GTP hydrolysis; Potency, µM (doses to about 114 µM), for inactives: at the highest dose activity change, negative = inhibition, actives largely listed as inhibitors; 0.039% of 390,000 active; AID 504845, 2011; note: potency is the fitted concentration of half-maximal effect; % is set by controls: 0 for no effect and ±100 for the full control effect; nearly all actives have a fitted effect of over 75% in size
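MLSMR compounds (23 nl, pin-transferred) preincubated 10 min at room temperature with a 500nM (2x) first reagent, then RGS4 at 900nM (2x) plus Transcreener GDP mix added; fluorescence polarization (620/688 nm) read before and after 90 min at 30 °C.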
TRPML1 ag: qHTS for Agonists of the Human Mucolipin Transient Receptor Potential 1 (TRPML1). activation, % (concentration not given with the values). 0.12% of 410,000 active. AID 624414, 2012. Mucolipin-1 (Homo sapiens), Q9GZU1. TRPML1-expressing cells, Ca2+ dye fluorescence, FDSS; in the data active = activation above about 50%; inconclusive = mostly about 30% to 49%; note: 0% is about no effect
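In this qHTS format, compounds were pin-transferred onto Ca8-dye-loaded TRPML1-DL cells induced with Tet overnight, and intracellular Ca2+ fluorescence was recorded kinetically for 110 s after a 10 s baseline. A subsequent 4uM final 54-4 (EC80) addition followed by a second 110 s read served as the antagonist phase.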
A-T KAP1 phos: qHTS Assay for Identifying a Potential Treatment of Ataxia-Telangiectasia; F2112 A-T fibroblasts, KAP-1 phosphorylation AlphaLISA; neocarzinostatin DNA damage 30 min before lysis; Potency, µM (highest dose often 57.5 µM), inactives show at the highest dose activation, hits mostly activators; 0.19% of 320,000 active; AID 485349, 2010; note: potency is the fitted concentration of half-maximal effect; % of control where 0% means no effect; nearly all actives have a fitted effect of over 45% in size
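hTERT-immortalized A-T patient fibroblasts (F2112), 500 cells/well in OPTI-MEM, 1% FBS, got compounds for 60 min, then NCS for 30 min at 37C. Lysates were then assayed for phospho-KAP-1 by AlphaLISA (anti-pKAP1 donor, anti-KAP1 acceptor beads), 6 hr at 25C.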
TRPML1 blocker: qHTS for Inhibitors of the Human Mucolipin Transient Receptor Potential 1 (TRPML1); Mucolipin-1 (Homo sapiens), Q9GZU1; TRPML1-inducible cells, Ca2+ dye fluorescence, FDSS; hits give low values; inhibition of EC80 agonist-evoked calcium signal; activity change, negative = inhibition, % (concentration not given with the values); 0.02% of 390,000 active; in the data active = activity change below about -50%; inconclusive = between about -30% and that limit;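 note: stimulus is agonist 54-4 at its EC80 concentration; % is set by controls: 0 for no effect and ±100 for the full control effect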
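TRPML1-DL cells, Tet-induced overnight (~16 h, 37 °C) at 1,500 cells/well, were loaded with Ca8 no-wash dye plus quencher for 45-90 min at room temperature. Compounds were pinned during FDSS kinetic reading; agonist 54-4 at EC80 (4 uM final) then added.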
TRPV1 ag: HTS Assay for Compounds that Act as Agonists of the Vanilloid Receptor 1. Transient receptor potential cation channel subfamily V member 1 (Homo sapiens), Q8NER1. TRPV1-expressing cells, Fluo-8 calcium influx, agonist mode. activation, % at 8.33 µM. 0.19% of 320,000 active; in the data active = activation above about 80%; inconclusive = between about 30% and that limit; note: 0% is about no effect
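TRPV1-expressing cells were cultured overnight at 35.5C and loaded with Fluo-8 calcium dye for 40 to 90 min at room temperature. After a 10 s baseline, compound was added and calcium influx was read kinetically for 3 min (ex 480/em 520 nm).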
Numbers without * were called inactive; ? = inconclusive; · = no result shown; ! = not confirmed by another sample; [ ] = remark or other dose. Compounds with a hit are over-represented: about 0.5% of the library has one in this group of screens. Unless noted, calls come from the whole dose curve; as a rule, active = well fitted curve in the direction sought with a large enough effect; inconclusive = small, poorly fitted or top-dose-only effect, or another doubt; inactive = no such curve, though single readings can be large; an effect the other way counts as inactive or inconclusive.

SMILES	TRPV1 PAM	RGS4 inhibitor	TRPML1 ag	A-T KAP1 phos	TRPML1 blocker	TRPV1 ag
CCOC(=O)C1CCN(C(=O)c2cc3cc(Cl)ccc3[nH]2)CC1	-1	-32%	1	7.9µM*	-13	-2
CCOc1ccccc1-c1c2cc(O)c(=O)cc-2oc2cc(O)c(O)cc12	-41	?	110*	-13%	-8	?
COc1cccc(OCCCn2ccnc2)c1	1	8%	0	3%	-18	-3
Cc1cc(/C=C2\NC(=S)N(C)C2=O)ccc1N1CCCC1	-1	-23%	94*	1%	-11	89*
C#CCOCCOCCOCCNc1nc(N2CCN(C(=O)[C@H](CCCCN)n3cc(C(N)CO)nn3)CC2)nc(N2CCN(C(=O)[C@H](CCC(=O)O)n3cc(C(N)CC(C)C)nn3)CC2)n1 (stereo partly specified)	-22	·	·	40µM*	·	-4
N#CC1=C(N)OC2=C(CC/C2=C\c2ccccc2Cl)C1c1ccccc1Cl (stereo unspecified)	17	-14%	2	8%	-10	0
CCCCNc1c(-c2ccc(SC(C)CC)cc2)nc2cnccn12 (stereo unspecified)	·	19%	4	28µM*	59	·
O=C1c2cccc3c(N4CCCCC4)ccc(c23)C(=O)N1c1ccccc1O	0	0%	58*	5%	-9	?
O=C(Cc1ccccc1)NCCSC1CCCCC1	-17	10%	1	-2%	6	94*
CCCC(=O)N(c1ccc2oc3c(c2c1)CCCC3)S(=O)(=O)c1ccc(CC)cc1	·	36%	64*	·	-25	·
Cc1ccc(NC(=O)NC(=O)N(C(C)C)S(C)(=O)=O)nc1	3	19%	1	0.71µM*	-3	-4
Cc1cc(Cn2nc(C(=O)NCc3cccs3)cc2-c2ccccc2)on1	11	-17%	1	12%	16	-1
CC(C)(C)c1ccc(OCc2ccc(C(=O)NN)o2)cc1	1	30%	2	-14%	20	123*
O=C(CN1C(=O)C2CC=CCC2C1=O)N1CCN(S(=O)(=O)c2ccccc2)CC1 (stereo unspecified)	·	4%	-1	2%	-3	·
NC(=O)c1ccsc1NC(=O)COC(=O)c1nc(Cl)ccc1Cl	-3	-14%	1	9%	-12	2
N#CC(C#N)=Cc1ccc(NC(=O)c2ccc(Br)cc2)cc1	-13	-40%	2	6%	49	113*
Cc1ccc(C)c(-c2csc(Nc3ncccn3)n2)c1	18	-22%	0	3.2µM*	11	-3
CCOc1ccc(C2c3cc(OC)c(OC)cc3CC(=O)N2c2ccccc2)cc1 (stereo unspecified)	8	13%	0	7%	-51*	-4
CN1CCCc2cc(/C=C/c3ccnc4ccccc34)ccc21	·	·	52*	·	·	·
COc1nc(Nc2ccc(C(C)C)cc2)nc(OC)n1	3	-7%	2	-4%	2	2
CCOC(=O)C1CCCN(Cc2ccc(O)c(OC)c2)C1 (stereo unspecified)	2	8%	0	2%	-3	12
Oc1cnn(-c2ccccc2)c1	8	-10%	-1	0%	-3	-2
CN(C)c1ccc(/C=C/c2ccc3cc(N(C)C)ccc3n2)cc1	·	·	9	·	·	·
CN1CCN(CCCN2c3ccccc3Sc3ccc(C(F)(F)F)cc32)CC1	-8	19µM*!	1	-2%	9	7
COC(=O)c1ccc(C(=O)OC)c(NC(=O)CN(C)Cc2cccc(Cl)c2Cl)c1	-18	10%	2	5%	0	?
CC(=O)c1cccc(NC(=O)c2ccc(OC3CSC3)cc2)c1	-6	3%	-1	5%	-3	113*
